Laboratory results reported in PubChem BioAssay (NCI).
About 79,000 compounds went through this panel and 15% of them were active in at least one assay; those are over-represented in the sample as a whole. Unmarked numbers belong to inactive results. The source made the active and inactive calls. No stated cut-off is given here; in the data, active means growth inhibition above about 70%; inactive means the rest.

What was measured:
[1] = NCI Yeast Anticancer Drug Screen. Data for the rad50 strain (AID 155);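 further: 0% = growth of vehicle-only cultures of the same strain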; conditions: S. cerevisiae rad50 strain growth inhibition, stronger effect = higher value
In short: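 Growth of the mutant yeast was measured after compound exposure and referenced to vehicle-treated cultures.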

[2] = NCI Yeast Anticancer Drug Screen. Data for the mec2-1 strain (AID 157); conditions: S. cerevisiae mec2-1 strain, stronger effect = higher value
In short: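 Yeast mec2-1 mutant treated with compound. Readout: growth inhibition vs vehicle controls.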

[3] = NCI Yeast Anticancer Drug Screen. Data for the sgs1 mgt1 strain (AID 161);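 further: 0% = growth of cultures given vehicle only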; conditions: S. cerevisiae sgs1 mgt1 strain, stronger effect = higher value
In short: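 Mutant yeast exposed to compound; growth scored against vehicle-only wells.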

[4] = NCI Yeast Anticancer Drug Screen. Data for the cln2 rad14 strain (AID 165);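 further: 0% = growth equal to vehicle treated cultures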; conditions: S. cerevisiae cln2 rad14 strain, stronger effect = higher value
In short: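 cln2 rad14 yeast strain; compound exposure; growth inhibition read vs vehicle controls.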

[5] = NCI Yeast Anticancer Drug Screen. Data for the bub3 strain (AID 167); conditions: S. cerevisiae bub3 mutant strain, stronger effect = higher value
In short: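 Whole-cell yeast assay. The mutant strain was incubated with compounds, and growth inhibition was determined by comparison with vehicle-treated cells.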

[6] = NCI Yeast Anticancer Drug Screen. Data for the mlh1 rad18 strain (AID 175); conditions: S. cerevisiae mlh1 rad18 strain growth inhibition, stronger effect = higher value
In short: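 Yeast w/ defined DNA-repair lesions; compound exposure; growth vs vehicle controls → % inhibition.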

[7] = at 5.0 µM (retest, dose inferred, filed as 0.5)
[8] = at 50.0 µM (retest, dose inferred, filed as 5.0)

Row | Structure (SMILES) | growth inhibition [1, 7] | growth inhibition [1, 8] | growth inhibition ([1]; at 50.0 µM) | growth inhibition [2, 7] [%] | growth inhibition [2, 8] | growth inhibition ([2]; at 50.0 µM) | growth inhibition [3, 7] [%] | growth inhibition [3, 8] | growth inhibition ([3]; at 50.0 µM) | growth inhibition [4, 7] | growth inhibition [4, 8] | growth inhibition ([4]; at 50.0 µM) | growth inhibition [5, 7] | growth inhibition [5, 8] | growth inhibition ([5]; at 50.0 µM) | growth inhibition [6, 7] | growth inhibition [6, 8] | growth inhibition ([6]; at 50.0 µM)
1 | COc1ccc(C(=O)c2cc(Cl)ccc2N)cc1 | 16% | 93% (active) | 99% (active) | -1 | 87% (active) | 98.2% (active) | 8 | 91% (active) | 99.1% (active) | -8% | 71% (active) | 92.1% (active) | 1% | 73% (active) | 99.2% (active) | -1% | 95% (active) | 94.2% (active)
2 | OCCC1CCN(CC/C=C2/c3ccc(F)cc3Sc3ccc(C(F)(F)F)cc32)CC1 | 26% | 59% | 37.4% | 7 | 45% | 62.9% | 21 | 68% | 82.6% (active) | 18% | 52% | 71.4% (active) | 4% | 38% | 64.5% | 24% | 56% | 88.2% (active)
3 | CC(=O)Nc1ccc(O)c(=O)cc1 | 18% | 96% (active) | 90.6% (active) | 42 | 97% (active) | 87.5% (active) | 27 | 96% (active) | 96.1% (active) | 16% | 93% (active) | 20.9% | 23% | 93% (active) | 53.9% | 19% | 97% (active) | 97.2% (active)
4 | C=C1C(=O)O[C@H]2C3C(=C(C)CC[C@@H]12)C(=O)[C@@H]1OC31C (some centres undefined) | 22% | 49% | 36.8% | 16 | 52% | 37.2% | 35 | 74% (active) | 46% | 19% | 51% | 34% | 21% | 60% | 23.9% | 19% | 62% | 46.2%
5 | COc1ccc2c(c1)CCCN2CCCCCCCCCN1CCCCC1 | 31% | 36% | 62% | 27 | 53% | 57.9% | 45 | 81% (active) | 82.8% (active) | 35% | 44% | 42.4% | 45% | 76% (active) | 79.6% (active) | 47% | 63% | 69%
6 | Cc1cc(N)c(C)c2c1[nH]c1ccc(Br)cc12 | 1% | 96% (active) | 54.1% | -3 | 89% (active) | 42.1% | -6 | 98% (active) | 77.2% (active) | -4% | 58% | 17.7% | -3% | 95% (active) | 87.2% (active) | 3% | 98% (active) | 38.5%
7 | N#CC1CCC(c2ccccc2)(c2ccccc2)C1=O (centres undefined) | 5% | 99% (active) | 94.6% (active) | 5 | 99% (active) | 99.7% (active) | 4 | 100% (active) | 99.6% (active) | -2% | 99% (active) | 97.5% (active) | -4% | 98% (active) | 74.3% (active) | -5% | 98% (active) | 99.5% (active)
8 | CC(CN1CCOCC1)(CN1CCOCC1)[N+](=O)[O-] | 10% | 99% (active) | 99.6% (active) | 8 | 100% (active) | 99.8% (active) | 4 | 100% (active) | 99.7% (active) | 3% | 99% (active) | 99.3% (active) | 14% | 99% (active) | 99.8% (active) | 13% | 99% (active) | 99.5% (active)
9 | COc1ccc2c(c1OC)OCC2C (centres undefined) | 3% | 68% | 86.5% (active) | 0 | 38% | 71% (active) | 1 | 56% | 37.6% | -4% | 57% | 57.4% | 2% | 71% (active) | 87.1% (active) | -4% | 67% | 43.2%
10 | CSc1cc(Cl)c(C)cc1S(=O)(=O)NC(=O)Nc1ccc(Cl)cc1 | 25% | 97% (active) | 99.1% (active) | 34 | 99% (active) | 99% (active) | 24 | 97% (active) | 99.5% (active) | 45% | 97% (active) | 98.7% (active) | 35% | 98% (active) | 98.5% (active) | 29% | 99% (active) | 99.3% (active)
11 | ON=C(CC(O)(C(F)(F)Cl)C(F)(F)Cl)CC(O)(C(F)(F)Cl)C(F)(F)Cl | 50% | 99% (active) | 99.7% (active) | 69 | 100% (active) | 99.6% (active) | 37 | 99% (active) | 99.5% (active) | 68% | 99% (active) | 99.5% (active) | 23% | 100% (active) | 99.8% (active) | 62% | 99% (active) | 99.5% (active)
12 | O=C(O)CCCc1ccc2ccccc2c1 | -5% | 0% | 17.4% | 11 | -1% | -27.1% | 10 | 6% | 11.9% | 14% | -71% | 40% | 13% | 0% | 5.65% | -1% | 9% | 12%
13 | C=C1C(O)C2(O)OCC34C(CC5C(C)=CC(=O)C(O)C5(C)C23)OC(=O)C(OC(=O)C/C=C(\C)CCCCC)C14 (centres undefined) | 76% (active) | 98% (active) | 92.3% (active) | 52 | 98% (active) | 93.3% (active) | 60 | 98% (active) | 93% (active) | 88% (active) | 98% (active) | 91.7% (active) | 75% (active) | 99% (active) | 91.2% (active) | 89% (active) | 98% (active) | 92.2% (active)
14 | C[C@]12CC[C@H](O)CC1=CC[C@@H]1C2CC[C@]2(C)NC(=O)CCC12 (some centres undefined) | -4% | 0% | 46.9% | 1 | 4% | 40.8% | -2 | 16% | 82.8% (active) | 1% | 0% | 53% | 3% | 4% | 39.3% | -3% | 1% | 76% (active)
15 | CCCCCCC(O)(CCCCCC)CCCCCC | -1% | -34% | 83.3% (active) | -3 | -34% | 32.8% | -3 | -31% | 42.8% | 1% | -41% | 23.9% | 0% | -12% | 5.3% | 1% | -31% | 44.1%
16 | Cn1c2nc(-[n+]3ccc(-c4ccccc4)cc3)nc-2c([O-])n(C)c1=O | 3% | 3% | -7.35% | -3 | 8% | 2.95% | 1 | -4% | 9.9% | -3% | 1% | 72.3% (active) | -1% | -3% | -2% | -1% | 16% | -7.5%
17 | Clc1ccc(-c2nnn3ccccc23)cc1 | 4% | 8% | 95.3% (active) | 12 | 9% | 93.5% (active) | -3 | 12% | 95.8% (active) | 4% | 10% | 28.6% | 2% | 5% | 91.7% (active) | 13% | 51% | 94.1% (active)
18 | NCCCNCc1c2ccccc2c(CNCCCN)c2ccccc12 | 6% | 6% | 10.7% | -7 | -7% | 43.4% | 1 | 1% | 58.9% | 24% | 24% | 56.1% | 15% | 15% | 33.8% | 4% | 4% | 74.5% (active)
